Reference: PubChem BioAssay AID2685 (National Center for Advancing Translational Sciences (NCATS), 2010)
Screen size: about 320,000 compounds; about 2,100 (0.66%) were called active. Inconclusive results (about 53%) are left out. The call rests on the fitted dose curve; in most records, active means well fitted inhibition curve with a large enough effect in the signal ratio, with a control signal flat (not every such curve was filed as active); inconclusive means small, poorly fitted or top-dose-only effect, or effect the other way, or a change in a side signal; inactive means flat fitted curve, though single readings scatter; the % refers to the signal ratio. Many of the other results were omitted from the sample, so actives are more common in it than they were.
Potency means the concentration at half of the fitted maximal effect.

Experiment: qHTS Assay for Lipid Storage Modulators in Drosophila S3 Cells;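 on cell number change: cells counted by Cell Tracker Red CMTPX staining in the red channel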; on lipid storage change, negative = inhibition: on the % scale 0 is the no-effect control and ±100 the full control effect
Details: BODIPY lipid droplet fluorescence, 18-24 h, cells fed with added oleic acid; cell number change: measured here: cell count max response; series mostly up to 46.1 µM; lipid storage change, negative = inhibition: at the top concentration
In short: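 Drosophila S3 cells loaded with oleic acid (400 uM, as added) and compounds at several concentrations; lipid droplets imaged by 488-nm laser-scanning cytometry, 500–530 nm intensity and object ratio to cell channel. Percent activity normalized to 20 uM Triacsin C.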
In the case of `Cc1ccc(NC(=O)CSc2nc(N)cc(=O)[nH]2)cc1Cl`, the “lipid storage change, negative = inhibition” value was -14.5% (inactive) and the cell number change was 22%.
In the case of `O=C(COc1ccc([N+](=O)[O-])cc1)Nc1ccc(NC(=O)c2ccccc2)cc1`, the “lipid storage change, negative = inhibition” value was 8.49% (inactive) and the cell number change was -8.36%.
In the case of `Cc1cc(=O)n2nc(N3CCCC(C(=O)NCc4ccccc4Br)C3)sc2n1` (configuration not stated), the Potency was 1.46 µM (active) and the cell number change was -27.4%.
For `O=C(c1ccc(CS(=O)c2cccc(Cl)c2)o1)N1CCN(c2ccccn2)CC1` (configuration not stated), the Potency was 18.4 µM (active) and the cell number change was -26.2%.
With `Cc1ccc(C(=O)N2C3=C(CCCC3)C(=O)NC23CCCCC3)cc1` the “lipid storage change, negative = inhibition” value was -6.74% (inactive) and the cell number change was 3.44%.
In the case of `CCCCn1c(=O)[nH]c(=O)c2c1nc(Cn1ncc(Cl)c(Cl)c1=O)n2CCC`, the Potency was 9.2 µM (active) and the cell number change was -17.5%.
With `CC(NS(=O)(=O)c1ccc(CCC(=O)NCc2cccnc2)cc1)c1ccccc1` (configuration not stated) the “lipid storage change, negative = inhibition” value was 0.909% (inactive) and the cell number change was -3.81%.
With `CCc1c(C)sc(NC(=S)N2CCN(C(=O)C3CCCO3)CC2)c1C(=O)OC` (configuration not stated) the “outcome” value was “inactive”.
In the case of `COc1ccc(C2CC3(CC(C)(C)NC(=S)N3)Oc3cc(O)cc(C)c32)cc1` (configuration not stated), the “lipid storage change, negative = inhibition” value was 22% (inactive) and the cell number change was -1.84%.
With `CC(C)CNC(=O)c1cccc2c1-c1ccccc1C2=O` the “lipid storage change, negative = inhibition” value was 14.4% (inactive) and the cell number change was 24.1%.
For `Cc1cc(F)c(F)c(C(=O)NC2CC2)c1Cl`, the Potency was 9.2 µM (active).
For `Cc1cc(C)c2nc(N3CCCC(C(=O)NCCN4CCOCC4)C3)sc2c1` (configuration not stated), the “lipid storage change, negative = inhibition” value was 8.41% (inactive) and the cell number change was -0.96%.
In the case of `O=C(Nc1ccncc1)c1sc2ccccc2c1Cl`, the “lipid storage change, negative = inhibition” value was 0.205% (inactive) and the cell number change was 17.8%.
For `COc1cccc(CNC(=O)CCl)c1`, the “lipid storage change, negative = inhibition” value was -9.82% (inactive) and the cell number change was 5.99%.
In the case of `CN=Cc1nc(-c2ccccc2)oc1O`, the “lipid storage change, negative = inhibition” value was 8.51% (inactive) and the cell number change was 3.36%.
With `COc1ccc(CNC(=O)c2ccc(N3CCCC3=O)cc2)cc1` the “lipid storage change, negative = inhibition” value was 25.4% (inactive) and the cell number change was 23.1%.
With `COc1ccc(C(=O)Nc2nc(-c3ccccc3)c(C(C)=O)s2)c(OC)c1` the “lipid storage change, negative = inhibition” value was -6.74% (inactive) and the cell number change was -8.6%.
With `Cc1ccc(NC2CCCN(C(=O)c3cnc4ccccn4c3=O)C2)cc1C` (configuration not stated) the “lipid storage change, negative = inhibition” value was -4% (inactive) and the cell number change was 10.1%.
With `Cc1cc(=O)oc2c3c(cc(OCC(=O)N4CCC(C(=O)O)CC4)c12)OC(C)(C)CC3` the “lipid storage change, negative = inhibition” value was -0.64% (inactive) and the cell number change was 22.1%.
For `CCOC(=O)N1CCN(C(=O)CCCn2c(=S)[nH]c3ccsc3c2=O)CC1`, the “lipid storage change, negative = inhibition” value was -5.9% (inactive) and the cell number change was -21.6%.
In the case of `CN(C)C(CNC(=S)Nc1cccc(Cl)c1)c1cccnc1` (configuration not stated), the “lipid storage change, negative = inhibition” value was -1.12% (inactive) and the cell number change was -7.59%.
With `Cc1ccc(C(=O)CCC(=O)OCC(=O)N(CC(C)C)c2c(N)n(Cc3ccccc3)c(=O)[nH]c2=O)cc1` the “lipid storage change, negative = inhibition” value was 24.4% (inactive) and the cell number change was 20.5%.
For `CC(Oc1ccccc1)c1nnc(N)s1` (configuration not stated), the “lipid storage change, negative = inhibition” value was -1.67% (inactive) and the cell number change was 14.9%.
For `CC(C)/C=N/Nc1nc2c(c(=O)n(C)c(=O)n2C)n1C`, the “lipid storage change, negative = inhibition” value was -8.14% (inactive) and the cell number change was -4.59%.
In the case of `CCCn1nc(C(=O)N2CCc3ccccc3C2)c2ccccc2c1=O`, the “lipid storage change, negative = inhibition” value was 4.01% (inactive) and the cell number change was -8.58%.
With `Cc1c(C(=O)NCC2CCCO2)oc2ccc(S(=O)(=O)N3CC(C)CC(C)C3)cc12` (configuration not stated) the lipid storage change, negative = inhibition was 16.1% [at 9.22 µM] (inactive).
In the case of `CNc1oc(C)nc1S(=O)(=O)c1ccccc1`, the Potency was 32.6 µM (active) and the cell number change was 3.59%.
In the case of `COCCn1c(SCC(=O)Nc2cc(C)on2)nc2c(c1=O)SC(C)C2` (configuration not stated), the “lipid storage change, negative = inhibition” value was 15.1% (inactive) and the cell number change was 9.04%.
For `C=CCOC(=O)C1=C(C)NC(=O)NC1c1cc2c(cc1Br)OCO2` (configuration not stated), the “lipid storage change, negative = inhibition” value was -3.77% (inactive) and the cell number change was -17.1%.
With `COc1cccc(-c2cc(C(=O)NCC3CCCO3)c3cc(Br)cc(C)c3n2)c1` (configuration not stated) the “lipid storage change, negative = inhibition” value was -22.3% (inactive) and the cell number change was -7.43%.
In the case of `O=S(=O)(c1ccc2ccccc2c1)N1CCN(C2CCN(Cc3ccccc3)CC2)CC1`, the Potency was 5.8 µM (active) and the cell number change was 21%.
For `COc1ccc(-c2nc(SC(C)C(=O)NC3CC3)n[nH]2)cc1` (configuration not stated), the Potency was 1.84 µM (active) and the cell number change was -10%.
In the case of `COc1ccc(OC)c(/C=C/C(=O)N2CCCc3ccccc32)c1`, the “outcome” value was “inactive”.
For `Cc1cc(C)c(Cn2c3ccccc3c3cnn(CC(=O)NCc4ccccn4)c(=O)c32)c(C)c1`, the Potency was 14.6 µM (active) and the cell number change was 17.6%.
For `Cc1nnc(-c2ccc(Oc3ccc(Br)cc3)c([N+](=O)[O-])c2)o1`, the “lipid storage change, negative = inhibition” value was 5.02% (inactive) and the cell number change was 2.33%.
With `Cc1cc(S(=O)(=O)NCC(C)C)ccc1OCC(=O)NCc1ccco1` the “lipid storage change, negative = inhibition” value was 5.71% (inactive) and the cell number change was 21.6%.
In the case of `CCc1cc(=O)oc2c(C)c(OCC(=O)N3CCC(C(=O)O)CC3)ccc12`, the “lipid storage change, negative = inhibition” value was 8.85% (inactive) and the cell number change was -9.69%.
For `Fc1cccc(Cl)c1Cn1nnc2c(NCc3ccccn3)ncnc21`, the “lipid storage change, negative = inhibition” value was -4.63% (inactive) and the cell number change was -17.4%.
For `O=C(NCCc1ccccc1)C(=O)c1c(-c2ccccc2)cc2ccccn12`, the “lipid storage change, negative = inhibition” value was -8.26% (inactive) and the cell number change was -0.29%.
For `COc1ccc(C(=O)N2CCN(c3ccccc3)CC2)cc1S(=O)(=O)N1CCOCC1`, the Potency was 3.26 µM (active) and the cell number change was 0.901%.
For `CC1CN(c2ccc([N+](=O)[O-])cc2F)CCN1C(=O)c1ccco1` (configuration not stated), the “lipid storage change, negative = inhibition” value was 15.3% (inactive) and the cell number change was -3.23%.
In the case of `COc1ccc(C(=O)O)cc1S(=O)(=O)Nc1cccc(C(F)(F)F)c1`, the Potency was 29.1 µM (active) and the cell number change was -15.9%.
In the case of `Cc1ncsc1C(=O)Nc1cccc(C(F)(F)F)c1`, the “lipid storage change, negative = inhibition” value was 8.39% (inactive) and the cell number change was 22.3%.
For `COCCCn1c(SCC(=O)NC(C)C)nnc1-c1ccccc1`, the “lipid storage change, negative = inhibition” value was 9.76% (inactive) and the cell number change was 1.73%.
With `COc1ccc(-n2c(/C=C(\C)O)nc(=O)c3c(C)cc(C)nc32)cc1` the “outcome” value was “inactive”.
For `CCOC(=O)C1CCCN(C(=O)c2cc3ncc(Br)cn3n2)C1` (configuration not stated), the “outcome” value was “inactive” and the cell number change was 5.95%.
